Test results from PubChem BioAssay (Tox21).
Values joined by “and” are separate entries in the source; they are usually repeats but may differ in a detail not shown here. Equal entries are not always repeated. Results filed as inconclusive are left out. Active and inactive are the calls of the source. Unless noted, calls follow the shape of the full dose curve.

How the values were obtained:
[1] = qHTS assay for small molecule disruptors of the mitochondrial membrane potential - cell viability (AID 720634); also: nearly all actives have a fitted effect of over 20% in size; also: potency is read from the fitted curve at half-maximal effect
Outline: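 HepG2 cells seeded overnight at 37 C, then exposed to compound or DMSO for 1 hr at 37 C, 5% CO2. m-MPI dye added, then CellTiter-Glo for 30 min at room temperature; viability read as ATP luminescence.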

[2] = molecular target: Estrogen receptor (Homo sapiens) (UniProt P03372); assay: qHTS assay to identify small molecule agonists of the estrogen receptor alpha (ER-alpha) signaling pathway (AID 743075);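 also: HEK293 GripTite cells with ER-alpha and UAS-driven beta-lactamase reporter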
Chain of Estrogen receptor (Homo sapiens) (P03372 whole entry, looked up): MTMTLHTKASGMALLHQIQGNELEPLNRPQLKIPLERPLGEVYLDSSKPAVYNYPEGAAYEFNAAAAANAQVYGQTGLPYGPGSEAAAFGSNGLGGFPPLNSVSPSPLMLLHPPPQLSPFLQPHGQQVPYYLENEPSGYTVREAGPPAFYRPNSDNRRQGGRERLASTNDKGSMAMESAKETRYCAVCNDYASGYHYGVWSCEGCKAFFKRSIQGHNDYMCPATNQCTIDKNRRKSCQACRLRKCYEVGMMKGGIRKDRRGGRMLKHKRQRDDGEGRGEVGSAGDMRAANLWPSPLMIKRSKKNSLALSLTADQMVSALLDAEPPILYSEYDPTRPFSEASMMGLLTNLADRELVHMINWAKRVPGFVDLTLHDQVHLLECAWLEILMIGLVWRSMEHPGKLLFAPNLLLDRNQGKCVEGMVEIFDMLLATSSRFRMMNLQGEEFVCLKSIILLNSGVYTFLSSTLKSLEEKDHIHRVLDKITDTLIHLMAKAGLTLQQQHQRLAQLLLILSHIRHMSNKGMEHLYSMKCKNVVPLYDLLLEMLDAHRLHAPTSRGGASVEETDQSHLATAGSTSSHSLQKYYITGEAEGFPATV

[3] = qHTS assay to identify small molecule antagonists of the estrogen receptor alpha (ER-alpha) signaling pathway using the BG1 cell line (AID 743080);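 also: BG1 cells stimulated with 17beta-estradiol alongside compound; nearly all actives have a fitted effect of over 25% in size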; also: potency is read from the fitted curve at half-maximal effect
Outline: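 BG1-Luc-4E2 cells (endogenous full-length ER-alpha, stable 4×ERE-luciferase) were starved 5 days in phenol-red-free medium with 10% charcoal-stripped FBS, plated 24 h, then given compound plus 17beta-estradiol for 21.5 h at 37 C; ONE-Glo luminescence read after 30 min.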

[4] = qHTS assay to identify small molecule antagonists of the farnesoid-X-receptor (FXR) signaling pathway - cell viability counter screen (AID 743221; active = well fitted cell-killing curve with a large enough effect in the repeat runs, not every such curve was filed as active; also: nearly all actives have a fitted effect of over 50% in size; also: potency is read from the fitted curve at half-maximal effect)
Outline: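 Quantitative HTS of the Tox21 10K library run in parallel with the beta-lactamase reporter read. HEK 293T cells carrying a UAS-driven bla reporter got compound and 50 uM CDCA (final) for 16 h; ATP-based luminescence followed.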

[5] = molecular target: Thyrotropin receptor (Homo sapiens) (UniProt P16473); assay: qHTS assay to identify small molecule agonists of the thyroid stimulating hormone receptor (TSHR) signaling pathway (AID 1224843); also: nearly all actives have a fitted effect of over 45% in size
Chain of Thyrotropin receptor (Homo sapiens) (P16473 whole entry, looked up): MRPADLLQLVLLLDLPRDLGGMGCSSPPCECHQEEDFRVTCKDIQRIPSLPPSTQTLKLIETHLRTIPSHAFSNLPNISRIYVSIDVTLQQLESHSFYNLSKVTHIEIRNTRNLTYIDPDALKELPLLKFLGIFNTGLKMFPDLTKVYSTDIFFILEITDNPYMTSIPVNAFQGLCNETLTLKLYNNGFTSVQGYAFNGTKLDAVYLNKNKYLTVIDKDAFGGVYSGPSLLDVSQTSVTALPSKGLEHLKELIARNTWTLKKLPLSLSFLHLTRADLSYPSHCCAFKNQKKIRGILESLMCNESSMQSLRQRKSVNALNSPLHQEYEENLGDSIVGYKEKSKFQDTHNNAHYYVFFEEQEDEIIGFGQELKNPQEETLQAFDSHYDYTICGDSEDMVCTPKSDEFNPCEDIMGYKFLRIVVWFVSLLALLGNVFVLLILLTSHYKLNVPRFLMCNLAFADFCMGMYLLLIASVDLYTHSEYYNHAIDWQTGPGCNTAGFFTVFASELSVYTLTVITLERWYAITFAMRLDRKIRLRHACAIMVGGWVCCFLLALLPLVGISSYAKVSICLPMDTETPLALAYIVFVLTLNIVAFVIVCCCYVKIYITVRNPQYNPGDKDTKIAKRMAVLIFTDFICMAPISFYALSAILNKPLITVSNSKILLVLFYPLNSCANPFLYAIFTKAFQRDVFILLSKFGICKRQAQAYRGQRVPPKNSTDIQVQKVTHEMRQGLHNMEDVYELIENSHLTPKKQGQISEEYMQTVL
Outline: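 Screening of the Tox21 10K collection used HEK293 cells engineered with TSHR at 800 cells per well. After a 30-min room-temperature compound exposure, HTRF cAMP reagents were added and fluorescence recorded 1 h later.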

[6] = molecular target: Androgen receptor (Homo sapiens) (UniProt P10275); assay: qHTS assay to identify small molecule agonists of the androgen receptor (AR) signaling pathway in the presence of an antagonist (AID 1259381); also: nearly all actives have a fitted effect of over 15% in size; also: potency is read from the fitted curve at half-maximal effect
Chain of Androgen receptor (Homo sapiens) (P10275 whole entry, looked up): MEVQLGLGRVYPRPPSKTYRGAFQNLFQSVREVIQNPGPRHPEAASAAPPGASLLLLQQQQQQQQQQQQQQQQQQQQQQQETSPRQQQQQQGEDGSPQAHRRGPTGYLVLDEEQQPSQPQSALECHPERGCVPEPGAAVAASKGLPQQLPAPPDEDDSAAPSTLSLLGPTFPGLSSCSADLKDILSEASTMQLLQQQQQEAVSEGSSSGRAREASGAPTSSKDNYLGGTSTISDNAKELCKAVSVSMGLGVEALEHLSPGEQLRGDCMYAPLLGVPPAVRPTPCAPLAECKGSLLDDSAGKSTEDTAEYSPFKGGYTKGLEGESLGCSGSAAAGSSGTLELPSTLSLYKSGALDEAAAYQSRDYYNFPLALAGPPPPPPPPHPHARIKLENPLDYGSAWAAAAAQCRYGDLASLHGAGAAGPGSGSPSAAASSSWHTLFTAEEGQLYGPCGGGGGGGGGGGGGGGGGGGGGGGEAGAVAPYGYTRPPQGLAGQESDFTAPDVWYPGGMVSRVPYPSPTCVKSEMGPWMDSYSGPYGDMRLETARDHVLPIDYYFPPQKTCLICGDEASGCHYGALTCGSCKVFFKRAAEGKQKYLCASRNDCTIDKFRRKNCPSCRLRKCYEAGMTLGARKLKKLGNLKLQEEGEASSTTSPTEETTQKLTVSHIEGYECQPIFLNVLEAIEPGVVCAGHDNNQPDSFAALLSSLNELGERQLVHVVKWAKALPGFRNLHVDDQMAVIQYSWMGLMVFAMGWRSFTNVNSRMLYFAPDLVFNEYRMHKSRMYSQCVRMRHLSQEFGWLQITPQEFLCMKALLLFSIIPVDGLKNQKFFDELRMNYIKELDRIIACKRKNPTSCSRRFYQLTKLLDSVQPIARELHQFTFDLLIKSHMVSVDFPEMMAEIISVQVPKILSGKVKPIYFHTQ
Outline: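 MDA-kb2 human breast carcinoma cells carrying an MMTV-luciferase reporter (AR- and GR-responsive) were treated with compounds at 15 concentrations plus 3.0uM final nilutamide for 16hr at 37C without CO2; luminescence was read after ONE-Glo addition.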

[7] = molecular target: Thyrotropin-releasing hormone receptor (Homo sapiens) (UniProt P34981); assay: qHTS assay to identify small molecule antagonists of the thyrotropin-releasing hormone receptor (TRHR) signaling pathway (AID 1346877; active = well fitted inhibition curve with a large enough effect in the repeat runs, not every such curve was filed as active; also: series mostly up to about 51 µM)
Chain of Thyrotropin-releasing hormone receptor (Homo sapiens) (P34981 whole entry, looked up): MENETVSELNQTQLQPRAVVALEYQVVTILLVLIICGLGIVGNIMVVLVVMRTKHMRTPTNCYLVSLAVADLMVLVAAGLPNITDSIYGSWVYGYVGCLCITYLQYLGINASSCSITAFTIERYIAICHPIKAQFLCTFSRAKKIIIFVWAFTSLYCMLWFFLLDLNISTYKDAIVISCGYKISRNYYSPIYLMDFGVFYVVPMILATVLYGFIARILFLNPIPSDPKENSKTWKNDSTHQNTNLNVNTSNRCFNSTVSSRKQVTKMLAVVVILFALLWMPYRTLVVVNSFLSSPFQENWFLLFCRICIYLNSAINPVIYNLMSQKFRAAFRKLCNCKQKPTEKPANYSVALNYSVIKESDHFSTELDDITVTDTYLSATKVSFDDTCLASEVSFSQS
Outline: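 TRHR-expressing HEK293 cells were seeded, cultured 18 h at 37 °C, then loaded with calcium dye for 2 h. Compounds were pre-incubated 5 min at room temperature before 1 nM TRH (final) was added, and kinetic fluorescence was recorded for 3 min.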

[8] = molecular target: Retinoic acid receptor RXR-alpha (Homo sapiens) (UniProt P19793); assay: qHTS assay to identify small molecule agonists of the RXR signaling pathway (AID 1159527); also: nearly all actives have a fitted effect of over 35% in size
Chain of Retinoic acid receptor RXR-alpha (Homo sapiens) (P19793 whole entry, looked up): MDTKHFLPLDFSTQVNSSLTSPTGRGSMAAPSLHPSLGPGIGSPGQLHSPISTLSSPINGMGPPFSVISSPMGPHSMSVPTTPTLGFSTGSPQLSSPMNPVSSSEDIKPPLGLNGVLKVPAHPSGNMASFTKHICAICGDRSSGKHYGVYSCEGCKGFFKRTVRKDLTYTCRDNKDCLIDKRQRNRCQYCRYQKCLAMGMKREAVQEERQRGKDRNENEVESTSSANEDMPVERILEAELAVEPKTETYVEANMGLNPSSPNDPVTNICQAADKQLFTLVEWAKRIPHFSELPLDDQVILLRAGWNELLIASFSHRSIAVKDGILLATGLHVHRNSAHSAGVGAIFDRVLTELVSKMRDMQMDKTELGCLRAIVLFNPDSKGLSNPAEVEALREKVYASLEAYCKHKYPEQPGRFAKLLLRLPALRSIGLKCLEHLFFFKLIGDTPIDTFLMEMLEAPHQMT
Outline: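 qHTS of the Tox21 10K library in GeneBLAzer RXR-alpha HEK 293T cells carrying a beta-lactamase reporter […]; 16 hr treatment, 9-cis retinoic acid as agonist control, FRET read-out.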

[9] = qHTS assay to identify small molecule antagonists of the glucocorticoid receptor (GR) signaling pathway - cell viability counter screen (AID 720693; active = well fitted curve in the direction sought with a large enough effect in the repeat runs; an effect the other way counts as inactive or inconclusive; also: nearly all actives have a fitted effect of over 55% in size)
[10] = qHTS assay to identify small molecule antagonists of the thyroid receptor (TR) signaling pathway - cell viability counter screen (AID 743064; active = well fitted curve in the direction sought with a large enough effect in the repeat runs; an effect the other way counts as inactive or inconclusive; also: nearly all actives have a fitted effect of over 50% in size; also: potency is read from the fitted curve at half-maximal effect)
Outline: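 Plate GH3.TRE-Luc cells; incubate 4 h at 37 °C; add compound, then T3 to 1 nM final; incubate 23.5 h; add CellTiter-Fluor; incubate 30 min at 37 °C, 5% CO2; read fluorescence.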

[11] = test system: thyroid hormone receptor (rat, GH3 cells); assay: qHTS assay to identify small molecule agonists of the thyroid receptor (TR) signaling pathway (AID 743066)
[12] = qHTS assay to identify small molecule antagonists of the estrogen receptor alpha (ER-alpha) signaling pathway - cell viability counter screen (AID 743074);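 also: HEK293 cells carrying ER-alpha-UAS-bla reporter stimulated with 17beta-estradiol; nearly all actives have a fitted effect of over 45% in size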; also: potency is read from the fitted curve at half-maximal effect
[13] = molecular target: Peroxisome proliferator-activated receptor gamma (Homo sapiens) (UniProt P37231); assay: qHTS assay to identify small molecule agonists of the peroxisome proliferator-activated receptor gamma (PPARg) signaling pathway (AID 743094; active = well fitted activation curve with a large enough effect in the signal ratio in the repeat runs, not every such curve was filed as active; the % refers to the signal ratio)
Chain of Peroxisome proliferator-activated receptor gamma (Homo sapiens) (P37231 whole entry, looked up): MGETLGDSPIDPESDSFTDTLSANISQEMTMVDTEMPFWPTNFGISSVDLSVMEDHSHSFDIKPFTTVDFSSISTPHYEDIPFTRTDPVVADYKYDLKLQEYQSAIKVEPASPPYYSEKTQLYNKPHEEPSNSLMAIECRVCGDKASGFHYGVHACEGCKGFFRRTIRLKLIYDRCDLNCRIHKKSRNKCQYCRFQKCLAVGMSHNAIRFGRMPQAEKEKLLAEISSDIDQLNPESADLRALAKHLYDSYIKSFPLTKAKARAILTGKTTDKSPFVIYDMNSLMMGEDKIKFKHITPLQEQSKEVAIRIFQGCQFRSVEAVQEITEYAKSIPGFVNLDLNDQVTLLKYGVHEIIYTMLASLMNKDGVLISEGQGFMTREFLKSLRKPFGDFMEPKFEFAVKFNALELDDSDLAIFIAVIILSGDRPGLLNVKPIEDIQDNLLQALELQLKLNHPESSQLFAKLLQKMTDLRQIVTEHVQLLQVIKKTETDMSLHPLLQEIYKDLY
Outline: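 GeneBLAzer PPARg UAS-bla HEK293H cells carrying a stably integrated beta-lactamase reporter were pre-incubated 5 h at 37C, then exposed to compounds in DMSO for 17 h at 37C; LiveBLAzer B/G FRET substrate was added for 1 h at room temperature and fluorescence read.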

[14] = molecular target: Thyrotropin receptor (Homo sapiens) (UniProt P16473); assay: qHTS assay to identify small molecule antagonists of the thyroid stimulating hormone receptor (TSHR) signaling pathway (AID 1259385); also: nearly all actives have a fitted effect of over 20% in size
Outline: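 Antagonist mode: compound-treated TSHR-expressing HEK293 cells were stimulated with 1.5 ng/mL TSH (final) in presence of Ro20-1724 for 30 min at RT. HTRF cAMP detection after 1 h; each compound tested at 15 concentrations, triplicate.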

[15] = molecular target: Progesterone receptor (Homo sapiens) (UniProt P06401); assay: qHTS assay to identify small molecule antagonists of the progesterone receptor (PR) signaling pathway (AID 1346795; active = well fitted inhibition curve with a large enough effect in the signal ratio in the repeat runs, not every such curve was filed as active; the % refers to the signal ratio; also: potency is read from the fitted curve at half-maximal effect)
Chain of Progesterone receptor (Homo sapiens) (P06401 whole entry, looked up): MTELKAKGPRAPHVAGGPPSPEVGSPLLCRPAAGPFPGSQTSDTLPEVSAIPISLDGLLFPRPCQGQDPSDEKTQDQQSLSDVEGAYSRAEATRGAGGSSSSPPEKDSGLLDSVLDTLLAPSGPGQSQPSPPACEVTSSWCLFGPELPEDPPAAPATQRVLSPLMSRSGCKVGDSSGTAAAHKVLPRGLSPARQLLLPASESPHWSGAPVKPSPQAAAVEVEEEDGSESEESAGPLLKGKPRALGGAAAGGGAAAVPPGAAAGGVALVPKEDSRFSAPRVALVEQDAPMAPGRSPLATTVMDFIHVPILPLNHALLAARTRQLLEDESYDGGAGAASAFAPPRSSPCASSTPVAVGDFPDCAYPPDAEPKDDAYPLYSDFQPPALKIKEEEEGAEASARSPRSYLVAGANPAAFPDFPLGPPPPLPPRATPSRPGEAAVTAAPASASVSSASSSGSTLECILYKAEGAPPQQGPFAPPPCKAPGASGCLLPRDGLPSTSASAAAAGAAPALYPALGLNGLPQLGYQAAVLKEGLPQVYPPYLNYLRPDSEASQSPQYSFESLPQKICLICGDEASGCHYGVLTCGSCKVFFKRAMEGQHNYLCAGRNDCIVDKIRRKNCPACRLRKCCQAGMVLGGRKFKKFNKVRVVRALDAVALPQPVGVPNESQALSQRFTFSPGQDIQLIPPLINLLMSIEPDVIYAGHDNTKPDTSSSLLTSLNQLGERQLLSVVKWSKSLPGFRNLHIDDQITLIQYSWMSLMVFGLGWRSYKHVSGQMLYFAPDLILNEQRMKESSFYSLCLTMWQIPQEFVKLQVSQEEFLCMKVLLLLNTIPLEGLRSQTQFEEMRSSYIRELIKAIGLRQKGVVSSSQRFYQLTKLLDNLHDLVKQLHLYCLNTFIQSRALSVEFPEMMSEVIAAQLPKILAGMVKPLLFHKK
Outline: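 HEK293T PR-UAS-bla reporter cells in charcoal-stripped serum (2%) received compound after a 6 hr settling period, followed by R5020 agonist at 1 nM final; 16 hr incubation preceded the FRET substrate step and fluorescence measurement.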

[16] = qHTS assay to identify small molecule agonists of the progesterone receptor (PR) signaling pathway - cell viability counter screen (AID 1346799); also: nearly all actives have a fitted effect of over 45% in size; also: potency is read from the fitted curve at half-maximal effect
Outline: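 Counter screen for cytotoxicity: compound-treated PR-UAS-bla HEK293T cells (16 hr, 37C, 5% CO2) were assayed with CellTiter-Glo, luminescence measured after 30 min at room temperature.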

[17] = qHTS assay to identify small molecule antagonists of the androgen receptor (AR) signaling pathway - cell viability counter screen (AID 743033; active = well fitted curve in the direction sought with a large enough effect in the repeat runs; an effect the other way counts as inactive or inconclusive; also: nearly all actives have a fitted effect of over 45% in size; also: potency is read from the fitted curve at half-maximal effect)
[18] = molecular target: Androgen receptor (Homo sapiens) (UniProt P10275); assay: qHTS assay to identify small molecule antagonists of the androgen receptor (AR) signaling pathway using the MDA cell line in the presence of 0.5 nM R1881 (AID 1259243; active = well fitted curve in the direction sought with a large enough effect in the repeat runs; an effect the other way counts as inactive or inconclusive; also: nearly all actives have a fitted effect of over 50% in size)
Outline: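 MDA-kb2 human breast carcinoma cells carrying an MMTV-luciferase reporter (AR- and GR-responsive) were plated, rested 5 hr at 37C, dosed with compounds, then stimulated with 0.5 nM R1881 (final) for 16 hr; luminescence was read after ONE-Glo.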

[19] = qHTS assay for identifying genotoxic compounds that show differential cytotoxicity against isogenic chicken DT40 cell lines with known DNA damage response pathways - Rev3 mutant cell line (AID 743014; active = well fitted curve in the direction sought with a large enough effect in the repeat runs; an effect the other way counts as inactive or inconclusive; also: nearly all actives have a fitted effect of over 55% in size; also: potency is read from the fitted curve at half-maximal effect)
[20] = qHTS assay to identify small molecule antagonists of the retinoic acid receptor (RAR) signaling pathway (AID 1159552; active = well fitted curve in the direction sought with a large enough effect in the repeat runs; an effect the other way counts as inactive or inconclusive; also: nearly all actives have a fitted effect of over 50% in size)
Outline: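 Quantitative HTS in C3RL4 RARE-luciferase reporter cells. Compounds were added with 1 uM (final) retinol; luminescence was read after 6 hr.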

Measured: Potency

COc1cc(OC)c(OC)cc1C=O
inactive: [1] | [2] | [3] | [4] | [5] | [6] | [7]

O=C(c1ccc(Cl)cc1)c1ccc(Cl)cc1
inactive: [8]

CN1CSC(=S)N(C)C1
active: [10] 30.5 µM | [4] 12.3 µM | [15] 19.2 µM and 8.61 µM | [16] 24.3 µM
inactive: [1] | [9] | [11] | [12] | [2] | [13] | [5] | [14] | [7]

ClC1=C(Cl)[C@]2(Cl)[C@@H]3[C@@H](Cl)[C@H]4O[C@H]4[C@@H]3C1(Cl)C2(Cl)Cl
inactive: [1] | [17] | [12] | [2] | [3] | [13] | [4]

CCN(CC)C(=O)Cl
inactive: [8] | [5] | [18] | [6] | [14] | [15] | [16] | [7]

CNC(=O)Oc1cc(C)c(SC)c(C)c1
inactive: [8] | [5] | [14] | [16] | [7]
active: [6] 12.2 µM | [15] 27.3 µM

O=C(Nc1ccccc1-c1ccc(Cl)cc1)c1cccnc1Cl
active: [19] 67.4 µM
inactive: [11] | [2] | [3] | [13] | [7]

c1ccc2c(c1)Sc1ccccc1N2CC1CN2CCC1CC2 (stereo not given)
active: [19] 11.9 µM | [12] 21.3 µM | [4] 18.8 µM | [15] 26.6 µM | [16] 13.3 µM
inactive: [1] | [9]

CCC(C)=O
inactive: [8] | [20]

O=[N+]([O-])c1c(Cl)c(Cl)cc(Cl)c1Cl
inactive: [17] | [11] | [3] | [13] | [4] | [20] | [15]

CC1COC(Cn2cncn2)(c2ccc(Oc3ccc(Cl)cc3)cc2Cl)O1 (stereo not given)
inactive: [5]
active: [1] 2.43 µM | [17] 21.9 µM | [10] 48.6 µM | [3] 13.7 µM | [15] 24.3 µM

Clc1ccccc1-c1ccccc1Cl
inactive: [9] | [10] | [12] | [13] | [4] | [15] | [16]

C=CC(=O)OCCCC
inactive: [14]

CCCN1CCC[C@H](c2cccc(O)c2)C1
inactive: [1] | [9] | [19] | [17] | [10] | [11] | [2] | [3] | [13]

O=P(O)(O)C(Cl)(Cl)P(=O)(O)O
inactive: [1] | [9] | [17] | [10] | [11] | [2] | [3] | [13]

CCCCCN(C)CCC(O)(P(=O)(O)O)P(=O)(O)O
inactive: [1] | [9] | [19] | [10] | [11] | [12] | [2] | [3] | [13]

CCCCc1ccc(C(=O)O)nc1
inactive: [1] | [9] | [17] | [10] | [11] | [2] | [3] | [13]

C[C@]12N[C@H](Cc3ccccc31)c1ccccc12
inactive: [1] | [9] | [19] | [17] | [12] | [2] | [3] | [13]

CC(C)NC(C)Cc1ccc(I)cc1 (stereo not given)
inactive: [1] | [9] | [17] | [11] | [12] | [2] | [3] | [13]
active: [19] 1.68 µM
